Inconclusive results are not listed. A call without a number means that no potency is given here. Calls of active or inactive are those of the source. Calls come from the whole dose curve; as a rule, active = well fitted curve in the direction sought with a large enough effect in the repeat runs; inconclusive = weak or mixed curves; inactive = no such curve, though single readings can be large; an effect the other way counts as inactive or inconclusive.

The nature of the first experiment: qHTS RealTime-Glo MT Cell Viability Assay in HEK293 cells - 8 hour (AID 1224887). For activity change, negative = cytotoxicity: top concentration of the series differs between compounds. Note: nearly all actives have a fitted effect of over 50% in size. Note: potency is the fitted concentration of half-maximal effect. To be noted: RealTime-Glo luminescence; series mostly up to 76.8 µM. In short, it runs like this: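 Viable HEK293 cells reduce a cell-permeant prosubstrate; the product diffuses out and is consumed by NanoLuc in the medium to give light. Compounds went in after a 5 h incubation and plates were read over the treatment course.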
Consider `CCC(=O)CC(C)CC` (stereo not drawn), for which the activity change, negative = cytotoxicity was 3.45% [at 0.29 µM] (inactive).
For the compound `C=C/C=C/C=C/CCCCC`, the activity change, negative = cytotoxicity is -1.22% [at 15.8 µM] (inactive).
For `Oc1c(Br)cc(Br)c2cccnc12`, the Potency entry is “inactive”.
Still for that read-out and setting: in the case of `CCCCCCCC/C=C\CCCCCCCC(=O)NCc1ccc(O)c(OC)c1` it was 1.51 µM (active); in that of `CCCOc1sc(C(=O)N2CCC(c3cc(CN)ccc3F)CC2)c(C)c1Br`, 17.9 µM (active).
In the case of `O=S(O)O`, the activity change, negative = cytotoxicity was 3.5% [at 15.8 µM] (inactive).
Regarding `NCCCCCCNCCCCCCN`, the Potency result was “inactive”.
Same read-out and setting: in the case of `C=CC/C=C/C/C=C/C/C=C/C` it was “inactive”.
The same measure, in the same setting: in the case of `C=CCCCCCCC=C` it was “inactive”; in that of `CCCCN(C)C`, “inactive”.
With `CC(NCCC(c1ccccc1)c1ccccc1)c1ccccc1` (stereo not drawn), the Potency was 21.3 µM (active).
Still for that read-out and setting: in the case of `CCCCCCCCCCCCCCCC` it was “inactive”.
With `CCc1cccc(CC)c1NC(=O)C(=O)O`, the Potency result was “inactive”.
The same measure, in the same setting: in the case of `O=C1OC(OC(=O)c2cccnc2Nc2cccc(C(F)(F)F)c2)c2ccccc21` (stereo not drawn) it was “inactive”; in that of `CN1[C@@H]2CC[C@H]1CC(OC(=O)C(CO)c1ccccc1)C2` (stereo partly drawn), “inactive”; in that of `CC(COC(=O)c1ccccc1)OC(=O)c1ccccc1` (stereo not drawn), “inactive”.
On the same count and under the same terms, the same measure for `CCOC(=O)CN`: “inactive”; for `COC(=O)CC(C)CCC=C(C)C` (stereo not drawn): “inactive”; for `CCCCCCCC(=O)OCC`: “inactive”.
Turning to `CCOC(/C=C(\C)CCC=C(C)C)OCC`, the Potency result was “inactive”.
Still for that read-out and setting: in the case of `CCC1CCCCC1` it was “inactive”.
Same read-out and setting: in the case of `CCCCCCCCCCCCCCNCCO` it was 23.9 µM (active); in that of `Cc1c(-c2ccc(O)cc2)n(Cc2ccc(OCCN3CCCCCC3)cc2)c2ccc(O)cc12`, 2.39 µM (active); in that of `C=CC(C)(CCC=C(C)C)OC(=O)/C=C/c1ccccc1` (stereo not drawn), “inactive”.
Still for that read-out and setting: the same measure for `COc1nccnc1CC(C)C`: “inactive”; for `Cc1c(C(=O)O)cccc1[N+](=O)[O-]`: “inactive”.
For `Clc1ccccc1CN1CCc2sccc2C1`, the Potency entry was “inactive”.
Still for that read-out and setting: in the case of `Clc1ccc(C(c2ccccc2Cl)C(Cl)Cl)cc1` (stereo not drawn) it was “inactive”; in that of `CCC(C)c1ccccc1` (stereo not drawn), “inactive”; in that of `CCCCCCCOC(=O)c1ccccc1C(=O)OCCCCCCC`, “inactive”.
On the same count and under the same terms, in the case of `COCC(=O)O[C@]1(CCN(C)CCCc2nc3ccccc3[nH]2)CCc2cc(F)ccc2[C@@H]1C(C)C` it was 6.74 µM (active); in that of `O[C@@H](c1cc(C(F)(F)F)nc2c(C(F)(F)F)cccc12)[C@H]1CCCCN1`, 7.56 µM (active); in that of `CC(C)=C1CC[C@@H](C)CC1=O`, “inactive”.
Same read-out and setting: in the case of `SCCCCCCCCS` it was “inactive”.

The nature of a further experiment: A CellTox Green Cytotoxicity Assay to monitor cytotoxicity in HEK293 cells - 16 hour (AID 1224888). Note: nearly all actives have a fitted effect of over 35% in size. Note: potency is the fitted concentration of half-maximal effect. To be noted: CellTox Green fluorescence; series mostly up to 76.8 µM. Put shortly:
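Fluorescence intensity, read at 0, 8, 16, 24, 32 and 40 h of compound treatment, reflected dye binding to DNA of dead HEK293 cells; compounds (23 nL, DMSO) were added 5 h after plating cells with reagent.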
With `CCC(=O)CC(C)CC` (stereo not drawn), the activity change is 10.7% [at 0.29 µM, active compounds read high] (inactive).
In the case of `C=C/C=C/C=C/CCCCC`, the activity change was -0.0444% [at 15.8 µM, active compounds read high] (inactive).
For `Oc1c(Br)cc(Br)c2cccnc12`, the Potency result is “inactive”.
The same measure, in the same setting: the same measure for `CCCOc1sc(C(=O)N2CCC(c3cc(CN)ccc3F)CC2)c(C)c1Br`: 35.7 µM (active).
As for `O=S(O)O`, the activity change is 1.02% [at 15.8 µM, active compounds read high] (inactive).
In the case of `C=CCCCCCCC=C`, the Potency result was “inactive”.
The same measure, in the same setting: in the case of `CCCCN(C)C` it was “inactive”; in that of `CC(NCCC(c1ccccc1)c1ccccc1)c1ccccc1` (stereo not drawn), 21.3 µM (active).
The same measure, in the same setting: in the case of `CCc1cccc(CC)c1NC(=O)C(=O)O` it was “inactive”; in that of `O=C1OC(OC(=O)c2cccnc2Nc2cccc(C(F)(F)F)c2)c2ccccc21` (stereo not drawn), “inactive”; in that of `CC(COC(=O)c1ccccc1)OC(=O)c1ccccc1` (stereo not drawn), “inactive”.
Still for that read-out and setting: the same measure for `CCOC(=O)CN`: “inactive”; for `COC(=O)CC(C)CCC=C(C)C` (stereo not drawn): “inactive”.
For `CCCCCCCC(=O)OCC`, the Potency result is “inactive”.
Consider `CCC1CCCCC1`, for which the Potency entry is “inactive”.
Same read-out and setting: in the case of `CCCCCCCCCCCCCCNCCO` it was 21.3 µM (active).
The same measure, in the same setting: in the case of `Cc1c(-c2ccc(O)cc2)n(Cc2ccc(OCCN3CCCCCC3)cc2)c2ccc(O)cc12` it was 23.9 µM (active).
The same measure, in the same setting: the same measure for `C=CC(C)(CCC=C(C)C)OC(=O)/C=C/c1ccccc1` (stereo not drawn): 27.5 µM (active).
With `COc1nccnc1CC(C)C`, the Potency result was “inactive”.
The same measure, in the same setting: the same measure for `Cc1c(C(=O)O)cccc1[N+](=O)[O-]`: “inactive”; for `Clc1ccccc1CN1CCc2sccc2C1`: “inactive”; for `Clc1ccc(C(c2ccccc2Cl)C(Cl)Cl)cc1` (stereo not drawn): “inactive”.
The same measure, in the same setting: the same measure for `CCC(C)c1ccccc1` (stereo not drawn): “inactive”; for `CCCCCCCOC(=O)c1ccccc1C(=O)OCCCCCCC`: “inactive”.
The same measure, in the same setting: the same measure for `COCC(=O)O[C@]1(CCN(C)CCCc2nc3ccccc3[nH]2)CCc2cc(F)ccc2[C@@H]1C(C)C`: 23.9 µM (active); for `SCCCCCCCCS`: “inactive”.

The next experiment in a line: qHTS RealTime-Glo MT Cell Viability Assay in HepG2 cells - 0 hour (AID 1224889). Note: nearly all actives have a fitted effect of over 50% in size. The following applies: RealTime-Glo luminescence; series mostly up to 76.8 µM. In short, it runs like this:
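qHTS, HepG2, 600 cells/well, RealTime-Glo (NanoLuc + prosubstrate) added with cells; 5 h preincubation; DMSO compound addition; 37 C; luminescence at 0/8/16/24/32/40 h.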
(In general: qHTS replaces the single test concentration by a dilution series.)
For the compound `CCC(=O)CC(C)CC` (stereo not drawn), the activity change, negative = cytotoxicity is 5.37% [at 0.29 µM] (inactive).
Still for that read-out and setting: the same measure for `C=C/C=C/C=C/CCCCC`: -16.9% [at 15.8 µM] (inactive).
Turning to `Oc1c(Br)cc(Br)c2cccnc12`, the Potency result is “inactive”.
On the same count and under the same terms, the same measure for `CCCCCCCC/C=C\CCCCCCCC(=O)NCc1ccc(O)c(OC)c1`: “inactive”.
As to `O=S(O)O`, the activity change, negative = cytotoxicity was -7.74% [at 15.8 µM] (inactive).
Turning to `NCCCCCCNCCCCCCN`, the Potency result was “inactive”.
On the same count and under the same terms, in the case of `C=CC/C=C/C/C=C/C/C=C/C` it was “inactive”.
The same measure, in the same setting: in the case of `C=CCCCCCCC=C` it was “inactive”; in that of `CCCCN(C)C`, “inactive”.
The same measure, in the same setting: in the case of `CC(NCCC(c1ccccc1)c1ccccc1)c1ccccc1` (stereo not drawn) it was “inactive”; in that of `CCCCCCCCCCCCCCCC`, “inactive”; in that of `CCc1cccc(CC)c1NC(=O)C(=O)O`, “inactive”.
For `O=C1OC(OC(=O)c2cccnc2Nc2cccc(C(F)(F)F)c2)c2ccccc21` (stereo not drawn), the Potency entry was “inactive”.
The same measure, in the same setting: the same measure for `CN1[C@@H]2CC[C@H]1CC(OC(=O)C(CO)c1ccccc1)C2` (stereo partly drawn): “inactive”; for `CC(COC(=O)c1ccccc1)OC(=O)c1ccccc1` (stereo not drawn): “inactive”; for `CCOC(=O)CN`: “inactive”.
On the same count and under the same terms, the same measure for `COC(=O)CC(C)CCC=C(C)C` (stereo not drawn): “inactive”; for `CCCCCCCC(=O)OCC`: “inactive”.
On the same count and under the same terms, in the case of `CCOC(/C=C(\C)CCC=C(C)C)OCC` it was “inactive”; in that of `CCC1CCCCC1`, “inactive”; in that of `O=C1c2c(O)ccc(O)c2C(=O)c2c(NCCNCCO)ccc(NCCNCCO)c21`, “inactive”.
Consider `Cc1c(-c2ccc(O)cc2)n(Cc2ccc(OCCN3CCCCCC3)cc2)c2ccc(O)cc12`, for which the Potency entry was “inactive”.
The same measure, in the same setting: the same measure for `C=CC(C)(CCC=C(C)C)OC(=O)/C=C/c1ccccc1` (stereo not drawn): “inactive”.
As for `COc1nccnc1CC(C)C`, the Potency result was “inactive”.
Take `CCCCC(CC)COC(=O)c1ccc(O)cc1` (stereo not drawn): the Potency entry was “inactive”.
The same measure, in the same setting: the same measure for `Cc1c(C(=O)O)cccc1[N+](=O)[O-]`: “inactive”; for `Clc1ccccc1CN1CCc2sccc2C1`: “inactive”; for `Clc1ccc(C(c2ccccc2Cl)C(Cl)Cl)cc1` (stereo not drawn): “inactive”.
As to `CCC(C)c1ccccc1` (stereo not drawn), the Potency result was “inactive”.
For the compound `CCCCCCCOC(=O)c1ccccc1C(=O)OCCCCCCC`, the Potency result was “inactive”.
The same measure, in the same setting: in the case of `COCC(=O)O[C@]1(CCN(C)CCCc2nc3ccccc3[nH]2)CCc2cc(F)ccc2[C@@H]1C(C)C` it was “inactive”; in that of `CC(C)=C1CC[C@@H](C)CC1=O`, “inactive”; in that of `SCCCCCCCCS`, “inactive”.

Values taken from PubChem BioAssay (Tox21).
